Data published in PubChem BioAssay (EPA / NIEHS).
Calls of active or inactive are those of the source. Rule for the calls: active = hit-call score of the fitted dose curve at least 0.9, where 1 is the maximum; inactive = score below 0.9.

Columns and labels:
[1] = ATG_CRE_CIS: Attagene CIS-FACTORIAL HepG2 Assay for human cAMP Responsive Element (CRE) binding protein 3 (AID 2282926); settings: HepG2 CRE cis-reporter, Attagene multiplexed mRNA; actives raise or lower the signal
In short: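 Readout: fluorescently labelled reporter transcripts resolved by capillary electrophoresis after RT-PCR, taken 24 h post-dosing in transfected HepG2. Endogenous transcription factor activity drives each cis-element reporter; gain or loss of signal fitted relative to DMSO control.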

[2] = target: CCAAT/enhancer-binding protein beta (Homo sapiens) (UniProt P17676); assay: ATG_C_EBP_CIS: Attagene CIS-FACTORIAL HepG2 Assay for human CCAAT/Enhancer Binding Protein (C/EBP) beta (AID 2282927); settings: HepG2 Attagene cis-factorial transcription factor reporter; actives raise or lower the signal
CCAAT/enhancer-binding protein beta (Homo sapiens), sequence (P17676 whole entry, looked up, the tested form may be a part): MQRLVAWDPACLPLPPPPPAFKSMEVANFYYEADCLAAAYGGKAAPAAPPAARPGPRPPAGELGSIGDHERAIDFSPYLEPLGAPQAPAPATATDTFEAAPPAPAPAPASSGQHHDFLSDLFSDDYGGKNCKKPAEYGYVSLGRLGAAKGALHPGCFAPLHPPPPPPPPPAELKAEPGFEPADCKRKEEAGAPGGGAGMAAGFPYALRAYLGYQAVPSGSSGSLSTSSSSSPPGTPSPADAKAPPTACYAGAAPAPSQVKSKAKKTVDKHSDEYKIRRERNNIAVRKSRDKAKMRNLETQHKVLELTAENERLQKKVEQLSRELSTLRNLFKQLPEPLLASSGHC
In short: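 Endogenous C/EBPb-driven reporter transcripts measured in transfected human HepG2 cells at 24 h via RT-PCR and capillary electrophoresis of labelled fragments. Activity fitted in both directions relative to DMSO baseline.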

[3] = ATG_CMV_CIS: Attagene CIS-FACTORIAL HepG2 Assay for human CMV (Internal Marker) (AID 2282928); settings: HepG2 CMV promoter reporter, transcription factor profiling; actives raise or lower the signal;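 note: endpoint acts as a background internal control marker rather than a target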
In short: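 Reporter transcripts from transfected HepG2 cells are isolated after 24 h of chemical dosing, reverse-transcribed and amplified. Fragments labeled with 6-FAM are cut with HpaI and quantified by capillary electrophoresis; DMSO defines baseline.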

[4] = ATG_DR4_LXR_CIS: Attagene CIS-FACTORIAL HepG2 Assay for human Liver X Receptor (LXR), DR4 submotif (AID 2282929); settings: HepG2 Attagene DR4 cis-reporter, mRNA transcription; actives raise or lower the signal
In short: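 The endpoint is DR4-element-driven reporter transcripts after 24 h chemical exposure of transfected HepG2 cells. These were measured via RT-PCR and capillary electrophoresis, and gain or loss of signal was fitted relative to DMSO controls.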

[5] = target: Aryl hydrocarbon receptor (Homo sapiens) (UniProt P35869); assay: ATG_Ahr_CIS: Attagene CIS-FACTORIAL HepG2 Assay for human Aryl Hydrocarbon Receptor (Ahr) (AID 2282930); settings: HepG2 AhR cis-factorial reporter transcription; actives raise or lower the signal
Aryl hydrocarbon receptor (Homo sapiens), sequence (P35869 whole entry, looked up): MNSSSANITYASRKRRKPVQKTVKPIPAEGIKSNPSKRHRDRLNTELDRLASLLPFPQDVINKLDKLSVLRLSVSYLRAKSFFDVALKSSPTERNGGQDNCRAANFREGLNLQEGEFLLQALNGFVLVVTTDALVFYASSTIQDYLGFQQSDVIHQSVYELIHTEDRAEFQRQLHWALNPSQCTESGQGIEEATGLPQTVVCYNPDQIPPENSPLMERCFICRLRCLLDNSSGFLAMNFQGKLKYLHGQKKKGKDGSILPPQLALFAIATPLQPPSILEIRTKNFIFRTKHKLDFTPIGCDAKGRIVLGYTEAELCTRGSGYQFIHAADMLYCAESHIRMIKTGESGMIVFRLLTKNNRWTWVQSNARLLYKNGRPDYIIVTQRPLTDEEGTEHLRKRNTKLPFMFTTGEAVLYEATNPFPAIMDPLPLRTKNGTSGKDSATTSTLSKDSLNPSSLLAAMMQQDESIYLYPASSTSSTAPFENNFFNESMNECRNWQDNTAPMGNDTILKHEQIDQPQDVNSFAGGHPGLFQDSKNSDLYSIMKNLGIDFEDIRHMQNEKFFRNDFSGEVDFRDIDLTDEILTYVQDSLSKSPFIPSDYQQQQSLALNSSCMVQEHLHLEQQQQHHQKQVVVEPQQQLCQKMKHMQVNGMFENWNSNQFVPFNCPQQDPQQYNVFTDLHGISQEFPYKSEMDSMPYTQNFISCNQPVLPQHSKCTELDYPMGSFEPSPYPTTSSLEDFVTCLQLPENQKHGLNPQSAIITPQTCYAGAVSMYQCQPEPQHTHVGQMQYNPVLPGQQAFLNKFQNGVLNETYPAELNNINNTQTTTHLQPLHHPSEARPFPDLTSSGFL
In short: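 Reporter mRNA levels, quantified by RT-PCR and fluorescent capillary electrophoresis, reflect endogenous AhR transcriptional activity in HepG2 cells carrying transfected cis-promoter reporter constructs. Readout at 24 h post-dose; gain or loss fitted against DMSO baseline.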

[6] = ATG_AP_1_CIS: Attagene CIS-FACTORIAL HepG2 Assay for human Activator Protein 1 (AP-1) (AID 2282931); settings: HepG2 Attagene cis-factorial AP-1 reporter mRNA; actives raise or lower the signal
In short: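 Readout is reporter transcript level from endogenous transcription factor activity, quantified by RT-PCR with fluorescent primer extension and capillary electrophoresis. Transiently transfected HepG2 cells, 24 h exposure. Curves fitted both directions versus DMSO.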

[7] = ATG_AP_2_CIS: Attagene CIS-FACTORIAL HepG2 Assay for human Activator Protein 2 (AP-2) (AID 2282932); settings: HepG2 AP-2 cis-reporter, Attagene transcription factor profiling; actives raise or lower the signal
In short: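 Transiently transfected HepG2 cells are exposed to chemical for 24 h. Reporter transcripts are then measured as fluorescence following RT-PCR and capillary separation, and gain- or loss-of-signal is fitted relative to DMSO.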

[8] = ATG_BRE_CIS: Attagene CIS-FACTORIAL HepG2 Assay for human Bone Morphogenetic Protein (BMP) Response Element (BRE) (AID 2282933); settings: HepG2 BMP response element reporter, Attagene transcription factor profiling; actives raise or lower the signal
In short: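 After a 24 h chemical treatment, transiently transfected HepG2 cells were lysed for RNA; reporter transcripts were quantified by fluorescent RT-PCR and capillary electrophoresis, normalised to DMSO.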

[9] = target: Transcription factor E2F1 (Homo sapiens) (UniProt Q01094); assay: ATG_E2F_CIS: Attagene CIS-FACTORIAL HepG2 Assay for human E2F Transcription Factor 1 (AID 2282935); settings: HepG2 Attagene cis-reporter, E2F reporter RNA transcripts; actives raise or lower the signal
Transcription factor E2F1 (Homo sapiens), sequence (Q01094 whole entry, looked up): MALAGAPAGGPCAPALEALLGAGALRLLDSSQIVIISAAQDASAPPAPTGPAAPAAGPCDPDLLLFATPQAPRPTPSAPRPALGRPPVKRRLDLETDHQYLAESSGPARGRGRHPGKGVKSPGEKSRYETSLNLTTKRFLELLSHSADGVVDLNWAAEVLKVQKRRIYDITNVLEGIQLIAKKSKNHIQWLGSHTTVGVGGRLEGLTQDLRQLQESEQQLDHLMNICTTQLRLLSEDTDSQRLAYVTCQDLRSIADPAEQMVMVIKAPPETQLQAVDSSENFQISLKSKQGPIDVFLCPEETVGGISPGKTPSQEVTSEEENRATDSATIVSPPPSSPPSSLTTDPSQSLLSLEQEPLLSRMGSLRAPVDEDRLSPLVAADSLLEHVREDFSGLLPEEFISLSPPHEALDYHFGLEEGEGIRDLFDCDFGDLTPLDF
In short: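 Fluorescent RT-PCR products, digested with HpaI for 2 h at 37 C, are separated by capillary electrophoresis. Source RNA comes from transfected HepG2 cultures treated for 24 h.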

[10] = ATG_E_Box_CIS: Attagene CIS-FACTORIAL HepG2 Assay for human Enhancer Box (E-box) (AID 2282936); settings: HepG2 E-box cis-reporter transcription, actives raise or lower the signal
In short: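 Fluorescent reporter fragments separated by capillary electrophoresis gave the signal; mRNA came from HepG2 cells transfected with cis-element reporters and treated 24 h. Curves fitted bidirectionally relative to DMSO controls.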

[11] = ATG_M_61_CIS: Attagene CIS-FACTORIAL HepG2 Assay for M61 Transcription Factor (Internal Marker) (AID 2282937); settings: HepG2 Attagene CIS-FACTORIAL M61 internal marker reporter; actives raise or lower the signal
In short: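 Readout is reporter mRNA by RT-PCR, fluorescent primer extension and capillary electrophoresis, with gain or loss fitted relative to DMSO. Transfected HepG2 cells carrying endogenous-TF-driven cis reporters were exposed to chemicals for 24 hours.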

[12] = ATG_M_19_CIS: Attagene CIS-FACTORIAL HepG2 Assay for M19 Transcription Factor (Internal Marker) (AID 2282939); settings: HepG2 Attagene CIS-FACTORIAL M19 internal marker reporter; actives raise or lower the signal
In short: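 In this multiplexed cell assay, transiently transfected HepG2 reporter units report endogenous transcription-factor activity; after 24 hours of treatment, labelled reporter cDNA fragments are quantified by capillary electrophoresis and fitted bidirectionally against DMSO.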

[13] = ATG_ERE_CIS: Attagene CIS-FACTORIAL HepG2 Assay for Estrogen Response Element (ERE) (AID 2282940); settings: HepG2 ERE cis-reporter, Attagene RNA transcript; actives raise or lower the signal
In short: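 Measuring endogenous transcription factor output, the assay doses transfected HepG2 cells for 24 hours and quantifies reporter transcripts by fluorescent RT-PCR and capillary electrophoresis, with DMSO as baseline.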

[14] = ATG_Ets_CIS: Attagene CIS-FACTORIAL HepG2 Assay for human Erythroblast Transformation Specific (ETS) (AID 2282941); settings: HepG2 ETS cis-reporter transcription, actives raise or lower the signal
In short: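 Bidirectional fit versus DMSO of reporter mRNA signal, detected by RT-PCR and capillary electrophoresis in HepG2 cells transiently transfected with cis-element reporters and dosed 24 h.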

[15] = target: Hepatocyte nuclear factor 3-beta (Homo sapiens) (UniProt Q9Y261); assay: ATG_FoxA2_CIS: Attagene CIS-FACTORIAL HepG2 Assay for human Forkhead box A2 (FOXA2) (AID 2282942); settings: HepG2 cis-reporter transcription factor activity, 24 h; actives raise or lower the signal
Hepatocyte nuclear factor 3-beta (Homo sapiens), sequence (Q9Y261 whole entry, looked up): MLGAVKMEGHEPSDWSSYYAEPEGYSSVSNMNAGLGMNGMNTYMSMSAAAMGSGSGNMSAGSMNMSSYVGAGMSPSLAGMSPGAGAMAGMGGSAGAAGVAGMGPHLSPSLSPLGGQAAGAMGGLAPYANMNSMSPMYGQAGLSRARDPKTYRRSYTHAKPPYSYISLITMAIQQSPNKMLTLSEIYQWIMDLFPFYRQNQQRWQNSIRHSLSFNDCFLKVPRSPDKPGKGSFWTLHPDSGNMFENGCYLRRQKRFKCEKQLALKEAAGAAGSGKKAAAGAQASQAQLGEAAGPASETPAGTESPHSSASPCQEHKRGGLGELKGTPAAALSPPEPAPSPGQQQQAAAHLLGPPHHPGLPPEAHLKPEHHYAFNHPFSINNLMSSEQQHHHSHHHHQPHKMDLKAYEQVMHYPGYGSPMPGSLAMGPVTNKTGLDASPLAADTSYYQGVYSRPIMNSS
In short: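 Endogenous transcription factor activity is captured via cis-element-driven reporter transcripts in transfected HepG2. Total RNA taken at 24 h post-dosing; labelled RT-PCR products resolved by capillary electrophoresis. Gain or loss fitted versus DMSO.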

[16] = ATG_FoxO_CIS: Attagene CIS-FACTORIAL HepG2 Assay for human Forkhead box O (FoxO) (AID 2282943); settings: HepG2 Attagene cis-reporter, FoxO element, mRNA; actives raise or lower the signal
In short: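 Endogenous transcription factor activity read from multiplexed cis-promoter reporter transcripts in transiently transfected HepG2, 24 h after dosing. Reporter RNA measured via RT-PCR plus capillary electrophoresis of FAM-labeled products; gain or loss relative to DMSO.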

[17] = ATG_GATA_CIS: Attagene CIS-FACTORIAL HepG2 Assay for human GATA Binding Protein (AID 2282944); settings: HepG2 GATA cis-element reporter, Attagene multiplex mRNA; actives raise or lower the signal
In short: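 Measures endogenous transcription factor-driven reporter mRNA in HepG2 cells transiently carrying cis-regulated constructs. 24 h dosing; RNA via oligo(dT) reverse transcription, PCR, HpaI digestion, capillary electrophoresis; fitted relative to DMSO.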

[18] = ATG_GLI_CIS: Attagene CIS-FACTORIAL HepG2 Assay for human Zinc Finger Protein GLI1 (AID 2282945); settings: HepG2, Attagene cis-factorial reporter mRNA, GLI element; actives raise or lower the signal
In short: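 Bidirectional curve fits relative to DMSO, using reporter mRNA levels from RT-PCR plus capillary electrophoresis. Cells were HepG2 transiently carrying cis-regulated reporter constructs, harvested 24 h after dosing.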

[19] = ATG_EGR_CIS: Attagene CIS-FACTORIAL HepG2 Assay for human Early Growth Response 1 (EGR1) (AID 2282938); settings: HepG2 Attagene CIS-FACTORIAL EGR reporter mRNA; actives raise or lower the signal
In short: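 After 24 h compound exposure, RNA from reporter-transfected HepG2 cells was reverse-transcribed, PCR-amplified, fluorescently labelled and resolved by capillary electrophoresis. EGR1 reporter transcript changes, up or down, were fitted against DMSO, reflecting endogenous transcription-factor activity.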

Measured: AC50

O=P(c1ccccc1)(c1ccccc1)c1ccccc1
inactive: [1] | [2] | [3] | [5] | [6] | [7] | [8] | [9] | [10] | [11] | [12] | [13] | [14] | [15] | [16] | [17] | [18]
active: [4] 58.6 µM

O=C(OCc1ccccc1)C(=O)OCc1ccccc1
inactive: [1] | [2] | [3] | [4] | [5] | [6] | [7] | [8] | [9] | [11] | [19] | [12] | [13] | [14] | [15] | [16] | [17] | [18]

CC(=O)Nc1ccc(C)cc1C
inactive: [1] | [2] | [3] | [4] | [5] | [6] | [7] | [8] | [9] | [10] | [19] | [12] | [14] | [15] | [16] | [17] | [18]

CC(C)C1CCC(O)CC1 (stereo unspecified)
inactive: [1] | [2] | [3] | [4] | [5] | [6] | [7] | [8] | [9] | [10] | [11] | [12] | [14] | [15] | [16] | [17] | [18]

CC(C)CCCCCCCOC(=O)c1ccc(C(=O)OCCCCCCCC(C)C)c(C(=O)OCCCCCCCC(C)C)c1
inactive: [1] | [2] | [3] | [4] | [5] | [6] | [7] | [8] | [9] | [10] | [19] | [12] | [14] | [15] | [16] | [17] | [18]

O=C(O)c1cccc(C(F)(F)F)c1
inactive: [1] | [2] | [3] | [4] | [5] | [6] | [7] | [8] | [9] | [10] | [19] | [12] | [13] | [14] | [15] | [16] | [17] | [18]

C=COCCOCCOCCOC=C
inactive: [1] | [2] | [3] | [4] | [5] | [6] | [7] | [8] | [9] | [10] | [11] | [12] | [14] | [16] | [17] | [18]

CC(C)Oc1ccccc1O
inactive: [1] | [2] | [3] | [4] | [6] | [7] | [8] | [9] | [10] | [11] | [12] | [13] | [14] | [15] | [16] | [17] | [18]
active: [5] 47.8 µM

C=C(C)C(=O)O[C@H]1C[C@@H]2CC[C@@]1(C)C2(C)C
inactive: [1] | [2] | [7] | [8] | [11] | [19] | [12] | [14] | [16] | [17] | [18]
active: [3] 148 µM | [4] 26.7 µM | [5] 137 µM | [6] 100 µM | [9] 100 µM | [13] 60.7 µM

OC[C@H]1O[C@H](O[C@]2(CCl)O[C@H](CCl)[C@@H](O)[C@@H]2O)[C@H](O)[C@@H](O)[C@H]1Cl
inactive: [1] | [2] | [3] | [4] | [5] | [6] | [7] | [8] | [9] | [10] | [19] | [12] | [14] | [15] | [16] | [17] | [18]

COc1c(Cl)c(Cl)c(Cl)c(Cl)c1Cl
inactive: [1] | [2] | [4] | [5] | [6] | [7] | [8] | [9] | [10] | [11] | [19] | [12] | [15] | [16] | [17] | [18]
active: [3] 27.7 µM

COc1nc(C)nc(N)n1
inactive: [1] | [2] | [3] | [4] | [5] | [6] | [7] | [8] | [9] | [10] | [19] | [12] | [13] | [14] | [15] | [16] | [17] | [18]

O=C(O)c1snc(Cl)c1Cl
active: [1] 155 µM | [4] 100 µM | [5] 14.5 µM | [6] 100 µM | [19] 164 µM | [16] 130 µM
inactive: [2] | [3] | [7] | [8] | [9] | [10] | [11] | [12] | [15] | [17] | [18]

O=C1NC(=O)c2ccccc21
inactive: [1] | [2] | [3] | [4] | [5] | [6] | [7] | [8] | [9] | [10] | [11] | [19] | [12] | [15] | [16] | [18]

CCCc1ccccc1O
inactive: [1] | [2] | [3] | [4] | [6] | [7] | [8] | [9] | [10] | [11] | [19] | [12] | [15] | [16] | [17] | [18]
active: [5] 23.9 µM

Cc1cc(C2(c3cc(C)c(O)cc3C)OS(=O)(=O)c3ccccc32)c(C)cc1O
active: [5] 44.5 µM | [13] 2.74 µM
inactive: [1] | [2] | [3] | [4] | [6] | [7] | [8] | [9] | [11] | [19] | [12] | [14] | [15] | [16] | [17] | [18]
